SARS PLP yeast: blocks SARS-CoV papain-like protease in a yeast assay; S. cerevisiae expressing SARS-CoV PLpro, growth rescue; Potency, µM (top dose mostly 32.9 µM), most hits filed as activators; actives 0.19% (n = 330,000); AID 485353; calls by dose curve; also: nearly all actives have a fitted effect of over 55% in size
AmpC detergent: blocks E. coli AmpC beta-lactamase in detergent assay; P00811; AmpC hydrolysis of nitrocefin, absorbance 480 nm, 0.01% Triton; Potency, µM (doses to about 114 µM), usual class: inhibitors; actives 0.041% (n = 370,000); AID 485294; also: nearly all actives have a fitted effect of over 25% in size
Target sequence (P00811 whole entry, looked up): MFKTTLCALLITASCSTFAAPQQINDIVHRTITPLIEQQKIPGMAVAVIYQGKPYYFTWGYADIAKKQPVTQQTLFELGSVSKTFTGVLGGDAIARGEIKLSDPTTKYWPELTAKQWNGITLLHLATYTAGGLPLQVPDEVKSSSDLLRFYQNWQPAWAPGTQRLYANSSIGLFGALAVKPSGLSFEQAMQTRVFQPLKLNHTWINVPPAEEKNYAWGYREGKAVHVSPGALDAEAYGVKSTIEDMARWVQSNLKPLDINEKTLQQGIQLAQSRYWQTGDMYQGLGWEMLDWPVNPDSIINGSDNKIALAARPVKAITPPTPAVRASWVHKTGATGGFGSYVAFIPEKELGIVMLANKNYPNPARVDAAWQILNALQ
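20 mM phosphate pH 7.0 + 0.01% (detergent screen) or 0.0001% Triton X-100; 5.3 nM AmpC reagent; cpd preinc 15 min RT; nitrocefin (800 uM stock) to start; A480 q20 s × 4 min; Activity was normalised to no-enzyme and no-compound control wells.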
AmpC inh no detg: inhibitors of E. coli AmpC beta-lactamase without detergent; AID 485341; AmpC nitrocefin hydrolysis, absorbance 480 nm, 0.0001% Triton; Potency, µM (top dose mostly 57.1 µM), hits mostly inhibitors; actives 0.52% (n = 330,000); P00811; also: nearly all actives have a fitted effect of over 20% in size
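AmpC (5.3 nM in the dispensed reagent) in 20 mM phosphate pH 7.0 with 0.01% (detergent screen) or 0.0001% Triton X-100 was preincubated with compounds for 15 min at room temperature. Nitrocefin was then added from an 800 uM solution, and hydrolysis was followed at 480 nm.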
Sm TGR block: inhibitors of Schistosoma mansoni thioredoxin glutathione reductase | Q962Y6 | purified TGR, DTNB reduction, TNB absorbance 405 nm | Potency, µM (series often up to 114 µM), usual class: inhibitors | actives 3% (n = 360,000) | AID 485364; also: nearly all actives have a fitted effect of over 60% in size
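First, TGR (20 nM dispensed) and NADPH were mixed with compound. Second, a 15 min room-temperature incubation followed. Third, further NADPH and then DTNB were added to start the reaction. Finally, TNB absorbance was monitored kinetically.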
Pf growth 48h: inhibits P. falciparum growth in the first generation, 48 h; Potency, µM (top dose mostly 28.7 µM), most hits filed as inhibitors; actives 5.9% (n = 310,000); P. falciparum luciferase growth in erythrocytes, 48 h
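Firefly luciferase activity from engineered P. falciparum reports growth; inhibitors lower the luminescent signal. Cultures contained 2% hematocrit erythrocytes at 0.1% final parasitemia.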
Pf growth 96h: P. falciparum growth inhibition at 96 hours; P. falciparum luciferase reporter growth, 96 h; Potency, µM (highest dose often 28.7 µM), usual class: inhibitors; actives 6.9% (n = 320,000)
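P. falciparum expressing integrated firefly luciferase, in erythrocytes at 2% hematocrit, 0.05% parasitemia, incubated with compounds 96 h at 37 C, 5% CO2. Growth inhibition read as loss of luminescence; two-generation exposure targets delayed-death apicoplast inhibitors.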
Large screens that a line does not name were inactive. Sampled rows, rich in hits. Any-hit rate of the full collection: about 12%. Unless noted, calls follow the shape of the dose curve; as a rule, active = well fitted curve in the direction sought with a large enough effect; inconclusive = small, poorly fitted or top-dose-only effect, or another doubt; inactive = no such curve, though single readings can be large; an effect the other way counts as inactive or inconclusive.

CCN(Cc1ccccc1)C(=O)c1cc(-c2ccccc2)n[nH]1	AmpC detergent inconclusive (no result: SARS PLP yeast, AmpC inh no detg, Pf growth 48h, Pf growth 96h)
Cc1ccc(NS(=O)(=O)c2c(C)[nH]c(C)c2C(=O)N2CCCCC2)cc1Cl	none
CCn1c2c(c(=N)c3c1CCC3)CCCC2	Pf growth 48h 0.52µM, Pf growth 96h inconclusive
N#Cc1ccc(-n2c(-c3ccccc3)nnc2-c2ccccc2)cc1C#N	Pf growth 48h inconclusive
COc1cc(OC)c(OC)cc1/C=N/NC(=O)c1cc(-c2cccn2C)n[nH]1	Sm TGR block inconclusive, Pf growth 48h inconclusive, Pf growth 96h inconclusive
CCC1(c2ccc(F)cc2)NC(=O)N(CC(=O)N2CCc3ccccc32)C1=O (centres undefined)	Pf growth 48h 11.7µM, Pf growth 96h 10.4µM
COc1ccc(CC2(CO)CCN(S(=O)(=O)c3cccc4cccnc34)CC2)cc1	AmpC detergent inconclusive, Pf growth 96h 11.7µM
CCc1ccc(NC(=O)CSc2nc(=O)n(CCN(C)C)c3c2CCCC3)cc1	Pf growth 48h inconclusive, Pf growth 96h inconclusive
CCC(C)(C)n1nnnc1C(C(C)C)N(Cc1ccco1)Cc1cc2cc3c(cc2[nH]c1=O)OCO3 (centres undefined)	Sm TGR block inconclusive, Pf growth 48h inconclusive, Pf growth 96h inconclusive
CCCS(=O)(=O)c1c(S(=O)(=O)CCC)c2cc(C(C)(C)C)ccn2c1C(=O)c1ccc(OC)c(OC)c1	none (no result: SARS PLP yeast, AmpC inh no detg, Pf growth 48h, Pf growth 96h)
COc1ccccc1CN1CCCCC1c1cccnc1 (centres undefined)	none (no result: Pf growth 96h)
CCS(=O)(=O)NCc1ccc2c(c1)cc(C)n2C	AmpC detergent inconclusive, Pf growth 48h inconclusive, Pf growth 96h 6.6µM
O=C(Nc1cccc(NC(=O)c2ccccc2[N+](=O)[O-])n1)c1ccccc1[N+](=O)[O-]	none
COc1cc2c(c(OC)c1OC)C(c1ccc(O)cc1)CC(=O)O2 (centres undefined)	none (no result: AmpC detergent, Sm TGR block, Pf growth 48h, Pf growth 96h)
O=C1c2ccccc2C2=Nc3ccccc3SC(c3cccc(F)c3)C12 (centres undefined)	Pf growth 48h 0.59µM, Pf growth 96h inconclusive
COc1ccc(CN2CCCC(CNC(=O)c3ccc(F)cc3)C2)c(F)c1 (centres undefined)	Pf growth 96h 1.85µM
COCCNC(=O)COc1ccc(Oc2ccccc2)cc1	Pf growth 96h inconclusive
COc1ccccc1N1CCN(C(CNC(=O)C(=O)NCCc2ccccc2)c2cccnc2)CC1 (centres undefined)	none (no result: SARS PLP yeast, AmpC inh no detg, Pf growth 48h, Pf growth 96h)
CCCCCn1c(=N)c(S(=O)(=O)c2ccccc2)cc2c(=O)n3cccc(C)c3nc21	none (no result: SARS PLP yeast, AmpC inh no detg, Pf growth 48h, Pf growth 96h)
O=C(CSc1cn(Cc2ccccc2)c2ccccc12)N1CCOCC1	AmpC detergent inconclusive, AmpC inh no detg 44.7µM
O=c1[nH]c(=O)n(-c2ccc(F)cc2)c2c1C(C(F)(F)F)(C(F)(F)F)N=C(c1ccc(F)cc1)N2	Pf growth 48h inconclusive, Pf growth 96h 11.7µM
CC[n+]1c(/C=C/C=C/N(C(C)=O)c2ccccc2)sc2ccccc21	Sm TGR block 39.8µM, Pf growth 48h 4.65µM, Pf growth 96h 9.28µM
COc1ccc(S(=O)(=O)c2cnc3ccc(Cl)cc3c2N2CCCCC2C)cc1 (centres undefined)	none (no result: SARS PLP yeast, AmpC inh no detg, Pf growth 48h, Pf growth 96h)
CCC(C)[C@H](NC(=O)[C@@H]1CSC2c3ccccc3C(=O)N21)C(=O)NCc1ccco1 (some centres undefined)	Sm TGR block 45µM
Cc1cccc(-n2ncc3c(N4CCN(c5ccccc5)CC4)ncnc32)c1	none (no result: SARS PLP yeast, AmpC inh no detg, Pf growth 48h, Pf growth 96h)
OC(COCC(F)(F)C(F)(F)C(F)(F)C(F)F)Cn1c2ccccc2c2ccccc21 (centres undefined)	Pf growth 48h 11.7µM
CCOC(=O)CS(=O)(=O)c1nc(-c2ccccc2)cc(C(F)(F)F)n1	Sm TGR block inconclusive
COc1ccc(C(=O)CSC2=C(C#N)C3(CCCCC3)C(C#N)=C(N)N2)cc1	AmpC detergent inconclusive, Pf growth 48h 11.7µM
CCCCCOc1ccc(CSCCNC(=S)Nc2ccccc2)cc1	Pf growth 48h inconclusive, Pf growth 96h 10µM
CC1(C)CC(Nc2ccc(Nc3ccccc3)cc2)CC(C)(C)N1	Sm TGR block 6.3µM, Pf growth 48h 3.3µM, Pf growth 96h 7.4µM
CCCCCCCCn1c2c(c(=N)c3ccccc31)CCC2	none
CN(CC(=O)Nc1ccccc1Cl)C(=O)COC(=O)c1cc(S(=O)(=O)N(C)C)ccc1N1CCCC1	none
CCN1CCCC1CNC(=O)C1CCN(Cc2nc(-c3cccc(Br)c3)oc2C)CC1 (centres undefined)	Pf growth 48h 6.6µM, Pf growth 96h inconclusive
N#Cc1ccccc1OCC(=O)NCc1ccccc1CN1CCCC1	Pf growth 48h inconclusive, Pf growth 96h inconclusive
N#Cc1cc2ccccc2n2nnnc12	none
CCOc1ccc(NC(=O)Cn2nc(CC)n3c(cc4sccc43)c2=O)cc1	none (no result: SARS PLP yeast, AmpC inh no detg, Pf growth 48h, Pf growth 96h)
CCOC(=O)CN1C(=O)C(Sc2n[nH]c(-c3ccc(C)cc3)n2)CCc2ccccc21 (centres undefined)	AmpC detergent inconclusive, Pf growth 48h inconclusive, Pf growth 96h 12µM
CCCOc1ccc(/C(O)=C2/C(=O)C(=O)N(CCCN3CCOCC3)C2c2ccncc2)cc1 (centres undefined)	Sm TGR block 11.2µM, Pf growth 48h inconclusive, Pf growth 96h inconclusive
Cc1ccc(-n2nnnc2C(Cl)c2nnnn2-c2ccc(C)cc2)cc1	Sm TGR block 25µM, Pf growth 96h inconclusive
CCC1c2ccc(C)n2CCN1C(=O)Nc1ccccc1C(=O)OC (centres undefined)	Pf growth 48h 5.2µM
CC1=C(c2ccc(C)c(C)c2)S(=O)(=O)N=C1N1CCC(C(=O)NCCc2ccco2)CC1	none (no result: SARS PLP yeast, AmpC inh no detg, Pf growth 48h, Pf growth 96h)
COc1ccc2nc(N3CCN(C(=O)CS(=O)(=O)c4ccc(C)cc4)CC3)sc2c1	none (no result: SARS PLP yeast, AmpC inh no detg, Pf growth 48h, Pf growth 96h)
COCCN(Cc1cc2ccc(C)cc2[nH]c1=O)S(=O)(=O)c1ccccc1	Pf growth 96h inconclusive
COc1ccc(CN2CCCC(CNC(=O)c3ccc(F)cc3)C2)c(C)c1C (centres undefined)	Pf growth 96h 10.4µM
Cc1ccc(C2=NN(C(=O)c3cccs3)C(c3ccccc3O)C2)cc1 (centres undefined)	AmpC inh no detg 7.94µM, Pf growth 48h inconclusive (no result: Sm TGR block)
COCc1cc(CN(C)C(=O)C2CCC(=O)N(Cc3cccc(OC)c3)C2)[nH]n1 (centres undefined)	Pf growth 96h 9.3µM
CCCCN1C(=O)CN(C2CCCCCC2)C(=O)C1c1ccc(OC(C)C)c(OC)c1 (centres undefined)	Sm TGR block inconclusive (no result: SARS PLP yeast, AmpC inh no detg, Pf growth 48h, Pf growth 96h)
CCCCCCCCOC(=O)c1c(CSC(=N)N)n(C)c2cc(Br)c(OC(C)=O)cc12	Pf growth 48h inconclusive, Pf growth 96h 10µM
Cc1ccc(-c2cc(C(=O)N(C)CC(=O)Nc3ccccc3Br)c3ccccc3n2)o1	Sm TGR block 15.8µM, Pf growth 48h inconclusive, Pf growth 96h inconclusive
COc1ccc(CNc2ncnc3cc(OC)c(OC)cc23)cc1	Pf growth 48h 4.1µM, Pf growth 96h 2.1µM
CCOC(=O)C1CCN(CC(=O)Nc2c(C(=O)OC)[nH]c3ccc(Cl)cc23)CC1	AmpC detergent inconclusive, Pf growth 48h 13µM, Pf growth 96h inconclusive
O=C(CN1C(=O)NC2(CCCc3ccccc32)C1=O)c1ccccc1F (centres undefined)	none (no result: AmpC detergent, Sm TGR block, Pf growth 48h, Pf growth 96h)
CC1CCN(c2nc3ccc(C(=O)NCc4ccccc4Cl)cc3s2)CC1	none (no result: SARS PLP yeast, AmpC inh no detg, Pf growth 48h, Pf growth 96h)
CC(C)CN1CCNC(=O)C1CC(=O)NCc1cnn(-c2cccc(F)c2)c1 (centres undefined)	Sm TGR block inconclusive
Cc1c2cnn(CC(=O)N3CCC4(CC3)OCCO4)c(=O)c2c(C)n1Cc1ccccc1F	Pf growth 96h 0.0104µM
